Bioassay records: PubChem BioAssay, National Center for Advancing Translational Sciences (NCATS)
Only some compounds are listed: those with a hit (about 11% of all), similar ones and a draw of the others.
HCV inh: blocks hepatitis C virus. Huh7.5.1 HCVcc-Cre infection, luciferase reporter, 44 h. Potency, µM (titrated, usually from 41.8 µM), for the others: at the highest dose activity change, negative = inhibition, most hits filed as inhibitors. 340,000 tested, 3.4% active. AID 651820
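Infectious HCV cell culture screen: compound-treated cells (1,000/well, pre-plated 4 h) are infected with HCVcc-Cre at roughly 0.5 moi and grown 44 h. Infection is quantified by luciferase signal after 15 min substrate incubation at room temperature.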
AMA1 RON2 block: inhibitors of Plasmodium falciparum AMA1-RON2 interaction. AlphaScreen AMA1-biotinylated RON2 peptide binding. Potency, µM (highest dose often 58.2 µM), for inactives: at the top dose activity change, negative = inhibition, hits mostly inhibitors. 360,000 tested, 0.2% active;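 further: 0% = vehicle wells and -100% = peptide control; nearly all actives have a fitted effect of over 45% in size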
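AMA1 (3D7) with his tag at 25 nM final met compounds first, then biotinylated RON2 peptide at 25 nM; detection used donor plus acceptor beads, 10 µg/mL apiece, read by AlphaScreen after 30 min at room temperature.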
Pf growth 48h: inhibits P. falciparum growth in the first generation, 48 h | P. falciparum luciferase growth in erythrocytes, 48 h | 310,000 tested, 5.9% active | Potency, µM (highest dose often 28.7 µM), for the others: at the top dose activity change, negative = inhibition, most hits filed as inhibitors
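Here the parasites carry a stable luciferase gene and grow inside erythrocytes in Albumax-based RPMI medium with compound for one erythrocytic cycle. Activity is scored as loss of luminescent signal.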
Pf growth 96h: P. falciparum growth inhibition at 96 hours | P. falciparum luciferase reporter growth, 96 h | Potency, µM (series often up to 28.7 µM), for inactives: top-dose activity change, negative = inhibition, most hits filed as inhibitors | 320,000 tested, 6.9% active | AID 504834
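Erythrocytes infected with luciferase-expressing P. falciparum were dispensed at 2% hematocrit and 0.05% parasitemia (final), then incubated with compounds 96 hours at 37 C in 5% CO2. Luminescence after detection reagent addition reported growth.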
Starred values were filed as active, the others as inactive; ? = inconclusive; / = not tested or not shown; [ ] = another dose, or the depositor's remark. The call rests on the fitted dose curve; in most records, active means well fitted curve in the direction sought with a large enough effect; inconclusive means small, poorly fitted or top-dose-only effect, or another doubt; inactive means no such curve, though single readings can be large; an effect the other way counts as inactive or inconclusive. Unless noted, on the % scale 0 is the no-effect control and ±100 the full control effect; potency means the concentration at half of the fitted maximal effect.

SMILES | HCV inh | AMA1 RON2 block | Pf growth 48h | Pf growth 96h
O=C1c2cccc3c(Nc4ccccc4Cl)c([N+](=O)[O-])cc(c23)C(=O)N1CCO | -22.8% | ? | ? | 1.04µM*
C/C(=N\NC(=O)c1ccc(C)cc1C)c1ccc2c(c1)OCO2 | -18.9% | 14.2%[11.6 µM] | 10.4µM* | 3.7µM*
NCCC1CCCC(CCN)N1 (stereo unspecified) | 2.5% | 7.9% | -1.5% | 26.0%
O=C1CN(C(=O)CSc2nc(-c3ccc(Cl)cc3)cs2)c2ccccc2N1 | 14.1µM* | -3.6% | ? | ?
COc1ccccc1C(=O)NC(=S)Nc1ccc(NC(=O)c2ccco2)cc1 | -20.5% | -14.6% | ? | 5.22µM*
COc1ccc(-c2csc(NC(=O)C3CC(=O)N(c4ccc5c(c4)OCCO5)C3)n2)cc1 (stereo unspecified) | ? | -0.9% | ? | 11.7µM*
COCCCNC(=O)c1cccs1 | -10.7% | 0.0% | 8.4% | /
CC(=O)Nc1cccc(-c2cnc(N)c(C(=O)c3cccnc3)n2)c1 | 11.2µM* | 0.0% | / | /
Cc1cccc(C2NC(c3cccc(C)c3)C(C)C(=O)C2C)c1 (stereo unspecified) | 0.8% | 19.7% | ? | 0.4%
Cc1cccc(C)c1-n1c(SCC(=O)N2CC(=O)Nc3ccccc32)nc2ccccc2c1=O | ? | -10.0% | 13.1µM* | -101.1%
Cc1ccc(/C=N/c2sc3c(c2C#N)CCC3)s1 | 3.5% | 4.3% | 70.7% | 7.38µM*
O=C(NCC(c1ccco1)N1CCCC1)c1cccc(S(=O)(=O)Nc2ccc(F)cc2)c1 (stereo unspecified) | ? | 2.4% | 13.1µM* | 14.7µM*
Cc1ccnc(NC(=O)c2cccc(S(=O)(=O)N3CCN(c4ccccc4)CC3)c2)c1 | ? | -4.8% | 17.3% | -69.6%
Cc1ccc(NC(=O)C(C)OC(=O)c2ccc(NC(=O)CC#N)cc2)cc1S(=O)(=O)N1CCOCC1 (stereo unspecified) | 26.0% | -8.8% | ? | ?
CC(=O)c1cccc(CN2CCC(C(=O)Nc3ccc(Oc4cccnc4)cc3)CC2)c1 | ? | -27.8% | ? | ?
O=C(CSc1nnc(COc2ccc(F)cc2)o1)N1c2ccccc2CCc2ccccc21 | / | 3.6% | 4.15µM* | ?
Cc1cc(C)nc(SCc2nnc(SCC(=O)Nc3nc(-c4ccccc4)cs3)n2-c2ccccc2)n1 | ? | -9.8% | 0.1% | /
Cc1[nH]c2ccccc2c1C(=O)C(=O)NCc1nnnn1-c1ccc(F)c(F)c1 | / | -7.8% | / | /
CCN(Cc1ccccc1)C(c1ccccn1)c1nnnn1C(C)(C)CC (stereo unspecified) | 13.3% | 3.4% | ? | 23.4%
CCC(c1nnnn1CCc1ccccc1)N(Cc1ccco1)Cc1cc2c(C)ccc(C)c2[nH]c1=O (stereo unspecified) | 11.2µM* | -2.3% | ? | -3.1%
CCC(C(=O)O)n1cnc2scc(-c3ccc(C)c(C)c3)c2c1=O (stereo unspecified) | -4.3% | 0.0% | ? | ?
COc1ccccc1C(=O)Nc1ccc2c(c1)CCCN2C(=O)c1cccs1 | ? | -17.0% | -3.4% | 1.5%
CCOC(=O)C1=C(C)N2C(=C(C#N)[C@@H]1c1ccc(C(=O)OC)cc1)SC[C@@]2(O)C(C)(C)C | ? | 87.8% | 13.1µM* | /
CCC(=O)Nc1nc2ccccc2n1Cc1ccccc1 | ? | 5.4% | ? | ?
CCCN1CCN(CCCNC(=O)Cn2nc(C)n3c(cc4cc(F)ccc43)c2=O)CC1 | -3.2% | 10.7% | 35.8% | 27.7%
SMILES | HCV inh | AMA1 RON2 block | Pf growth 48h | Pf growth 96h
COc1ccc2c(c1OC)C(=O)OC2C1c2c(cc3c(c2OC)OCO3)CCN1C (stereo unspecified) | -21.9%[8.37 µM] | 0.0% | ? | 13.1µM*
Cc1ccc(CN2CCC(C(=O)Nc3ccc(Oc4cccnc4)cc3)CC2)cc1 | / | -1.5% | 10.4µM* | -21.1%
Cc1cc(N2CCOCC2)c2c(N)c(C)cc(C)c2n1 | -5.1% | -8.2% | 0.3% | -17.0%
CC1(C(=O)Nc2ccc3c(c2)OCCO3)CN(S(C)(=O)=O)CC(=O)N1CCc1ccccc1F (stereo unspecified) | / | -5.7% | / | /
CCc1ccc(C(=O)COC(=O)CCc2nc3ccccc3c(=O)[nH]2)cc1 | -2.7% | 2.0%[2.32 µM] | 12.1% | 11.7%
Cc1nc(SCC(=O)c2cc3ccccc3oc2=O)c(C#N)c(-c2ccccc2)c1C(=O)Nc1ccccc1 | ? | 24.6% | 10.6% | -83.1%
CCCCN1C(=O)NC(=O)C2(Cc3c(nc4ccccn4c3=O)N3CCc4ccccc4C32)C1=O (stereo unspecified) | 4.8% | 9.1% | ? | -56.9%
COC(=O)C1=C(C)NC=C([N+](=O)[O-])C1c1ccc(OC)cc1 (stereo unspecified) | 10.7% | 7.9% | -1.1% | ?
Cc1c(C(=O)Nc2ccc3nc(N4CCOCC4)sc3c2)oc2ccccc12 | 11.2µM* | -2.7% | 10.4µM* | ?
COc1ccc(-c2cnc3c(NC=O)cc(-c4cccc(NS(C)(=O)=O)c4)cn23)cc1OC | / | 83.6% | / | /
c1cncc(-c2nc(NCc3ccco3)c3ccccc3n2)c1 | 10µM* | 7.0% | 11.7µM* | 34.5%
CCCCN(C)CCNC(=O)c1nn(-c2ccc(OC)cc2)c(=O)c2c1c1ccccc1n2C | -15.8% | -4.0% | ? | 2.62µM*
O=C(Nc1nc2ccccc2[nH]1)C1CC(=O)N(c2ccc3c(c2)OCCO3)C1 (stereo unspecified) | -3.1% | 20.4% | 5.5% | 8.28µM*
Oc1ccccc1-[n+]1c(-c2ccccc2)cc(-c2ccccc2)cc1-c1ccccc1 | / | -10.3% | 1.47µM* | 1.47µM*
C=CCN(c1cccc(C(F)(F)F)c1)S(=O)(=O)c1cccc(C(=O)OCC(=O)NC)c1 | -1.3% | 10.4% | ? | 11.7µM*
CN(C)C(=O)C12CCC(C)(c3nc4ccccc4nc31)C2(C)C (stereo unspecified) | 4.9% | 7.2% | -26.5% | 2.62µM*
Nc1nc(NCCOCCO)nc(NC2CCCCC2)c1[N+](=O)[O-] | 2.2% | 0.0% | ? | 11.7µM*
O=S(=O)(NCCS(=O)(=O)N1CCN(c2ccc(F)cc2)CC1)c1ccc(F)cc1 | / | 28.9% | / | /
CCNC(=O)C1(C)CCN1Cc1cc(-c2ccccc2)n(C)n1 (stereo unspecified) | / | 17.4% | / | /
CCOc1ccccc1NC(=O)Cn1c(-c2ccc(Cl)cc2)noc1=O | ? | 11.8% | 1.65µM* | 4.15µM*
COc1ccc(C(=O)NCC(C)C)c(OC)c1 | ? | -22.5% | ? | 9.28µM*
CC(C)CN1CCN(CC#Cc2ccccc2)CC1CCO (stereo unspecified) | -4.7% | -1.5% | 27.5% | 11.7µM*
CC1(C)N=C(SCC(=O)Nc2ccccc2)C(c2ccc(Cl)cc2)=N1 | ? | -4.1% | -19.5% | ?
COc1ccc(N2CCn3c2nc2c3c(=O)n(CCCc3ccccc3)c(=O)n2C)c(OC)c1 | 14.1µM* | 12.1% | ? | ?
